# Screens as filed in PubChem BioAssay.
# The list is not random: actives were taken first. Their share in the collection is about 21%.
# Shiga toxin inh – A qHTS for Small Molecule Inhibitors of Shiga Toxin; Vero cells, Shiga toxin protein synthesis inhibition reporter; inhibition, % at 38.7 µM; AID 2315, 2010; 9.2% of 290,000 active; in the data active means inhibition mostly above about 28%, no sharp cut-off; inactive means mostly below about 43%; further: 0% is about no effect
# Pf growth 48h – Primary qHTS for delayed death inhibitors of the malarial parasite plastid, 48 hour incubation; Potency, µM (series often up to 28.7 µM), inactives show top-dose activity change, negative = inhibition, most hits filed as inhibitors; P. falciparum luciferase growth in erythrocytes, 48 h; AID 504832, 2011; 5.9% of 310,000 active; further: potency means the concentration at half of the fitted maximal effect; on the % scale 0 is the no-effect control and ±100 the full control effect
#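 In quantitative HTS format, infected erythrocytes bearing luciferase-reporter parasites were treated for a single generation at 37 C. Luminescence after adding detection reagent served as the growth measure.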
# CHX counter – Cycloheximide Counterscreen for Small Molecule Inhibitors of Shiga Toxin | 12% of 300,000 active | AID 2314, 2010 | max response, % | cell reporter, cycloheximide protein synthesis inhibition counterscreen; in the data active means max response mostly above about 13%, no sharp cut-off; inactive means mostly below about 14%; further: read at 38.3 µM for the half of the compounds with a filed dose; 0% is about no effect
# Pf growth 96h – Primary qHTS for delayed death inhibitors of the malarial parasite plastid, 96 hour incubation | Potency, µM (top dose mostly 28.7 µM), for the others: top-dose activity change, negative = inhibition, usual class: inhibitors | 6.9% of 320,000 active | P. falciparum luciferase reporter growth, 96 h | AID 504834, 2011; further: potency means the concentration at half of the fitted maximal effect; on the % scale 0 is the no-effect control and ±100 the full control effect
#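 96 h incubation, 37 C, 5% CO2, of luciferase-reporter P. falciparum-infected RBCs (2% hematocrit, 0.05% parasitemia final) with test compounds; endpoint luminescence.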
# AMA1-RON2 inh – qHTS for Inhibitors of AMA1-RON; Towards Development of Antimalarial Drug Lead: Primary Screen | Plasmodium falciparum AMA1 (3D7) - RON2 peptide interaction | 0.2% of 360,000 active | AlphaScreen AMA1-biotinylated RON2 peptide binding | Potency, µM (doses to about 58.2 µM), inactives show top-dose activity change, negative = inhibition, actives largely listed as inhibitors;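 further: potency means the concentration at half of the fitted maximal effect; 0% = vehicle wells and -100% = peptide control; nearly all actives have a fitted effect of over 45% in size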
#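 AMA1 (3D7) with his tag at 25 nM final met compounds first, then biotinylated RON2 peptide at 25 nM; detection used donor plus acceptor beads, 10 µg/mL apiece, read by AlphaScreen after 30 min at room temperature.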
# HCV inh – qHTS Assay for Inhibitors of Hepatitis C Virus (HCV) | Huh7.5.1 HCVcc-Cre infection, luciferase reporter, 44 h | Potency, µM (series often up to 41.8 µM), inactives show at the highest dose activity change, negative = inhibition, hits mostly inhibitors | 3.4% of 340,000 active; further: potency means the concentration at half of the fitted maximal effect; on the % scale 0 is the no-effect control and ±100 the full control effect
#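 Antiviral activity was scored by luciferase reporter output from cells infected with HCVcc-Cre (~0.5 moi) in presence of compound, 44 h infection period, cells seeded 1,000/well 4 h prior.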
# An asterisk follows results filed as active; i = inactive; ? = inconclusive; / = not tested or not shown; + = active, no number; [ ] = another dose, or the depositor's remark. Unless noted, the call rests on the fitted dose curve; in most records, active means well fitted curve in the direction sought with a large enough effect; inconclusive means small, poorly fitted or top-dose-only effect, or another doubt; inactive means no such curve, though single readings can be large; an effect the other way counts as inactive or inconclusive.
SMILES,Shiga toxin inh,Pf growth 48h,CHX counter,Pf growth 96h,AMA1-RON2 inh,HCV inh
COC(=O)Nc1nc2ccccc2[nH]1,/,/,/,/,18%,16%
CS(=O)(=O)N(CC(=O)N1CCN(c2cccc(Cl)c2)CC1)C1CCCCC1,-2,-14%,-3,/,-11%,-7%
O=C(NN=Cc1ccc(OC(F)F)cc1)c1ccc(NS(=O)(=O)c2cccs2)cc1,/,/,/,/,-1%,?
Cc1ccc(NC(=O)Nc2ccc3c(c2)OCO3)nc1,80*,46%,21*,10%,0%,9%
CCC1=[N+](C)CCn2c(C)ccc21,-5,/,-3,15%,-2%,-8%
Cc1ccc2c(c1)c1c3n2CCN(CCC#N)C3CCC1 (stereo not drawn),/,/,/,/,-4%,/
Cc1cc2n(n1)C(c1ccsc1)Nc1ccccc1-2 (stereo not drawn),-5,14%,7,/,15%,?
CCOC(=O)CNC(=O)COc1ccc(Cl)cc1Br,-9,5%,-3,10µM*,1%,7%
COc1cc(NC(=O)COc2ccccc2Cl)ccc1NC(=O)c1cccs1,-3,13%,-6,19%,-3%,1.1µM*
COc1ccc(Nc2cccc3ccccc23)cc1,/,?,/,?,?,-26%
CCOC(=O)c1c(NC(=O)Nc2ccc(C)cc2)sc2c1CCN(C)C2,31,12µM*,18,3.7µM*,5%,?
CN(C)C(=O)c1ccc(NC(=O)c2cncc(Br)c2)cc1,+,96%,27,/,-8%,-3%
C[C@@H]1CN([C@@H](C)CO)C(=O)c2cccc(NS(C)(=O)=O)c2O[C@H]1CN(C)CC1CCCCC1,/,/,/,/,-2%,16%
CCOc1ccc(C(=O)COC(=O)c2nn(CC)c(=O)c3ccccc23)cc1,/,?,/,6%,0%,18%
CCOc1ncccc1C(=O)Nc1ccc(F)c(Cl)c1,11,0%,16,-13%,-3%,13%
Cc1ccc2nc(SC(C)C(=O)N3CCOCC3)[nH]c2c1 (stereo not drawn),79*,219%,44*,155%,5%,9%
O=C(Nc1ccc(NC(=O)c2ccco2)nc1)c1ccccn1,20,229%,28*,?,?,8%
CC(=O)Oc1cccc(/C=N\NC(=O)C(=O)N/N=C/c2cccc(OC(C)=O)c2)c1,/,4%,/,-7%,-6%[11.6 µM],-1%
O=C(OCCN1C(=O)c2cccc3c(N4CCOCC4)ccc(c23)C1=O)c1cccc(Cl)c1,-3,?,1,?,87%[11.6 µM],11µM*
O=C(O)c1ccccc1C(=O)Nc1ccc(Br)c2cccnc12,13,15%,0,?,-19%,-6%
Cc1ccccc1NS(=O)(=O)c1cc(C(=O)N2CCCC2)ccc1Cl,-4,-29%,13,11%,0%,/
O=C(NCCCNCc1ccccc1)/C(=N\O)c1ccccc1,-15,18%,-1,-3%,34%,8%
CC(=O)OC1(C(C)=O)CCC2C3CC(Cl)C4=CC(=O)CCC4(C)C3CCC21C (stereo not drawn),/,/,/,/,6%,-29%
COc1ccc(N2CCN(c3ncnc4scc(-c5ccc(F)cc5)c34)CC2)cc1,-6,?,11,12µM*,13µM*,?
CCOc1ccccc1N1CC(C(=O)N(CC)CC(=O)Nc2ccc3c(c2)OCCO3)CC1=O (stereo not drawn),/,?,/,-2%,58%,14%
SMILES,Shiga toxin inh,Pf growth 48h,CHX counter,Pf growth 96h,AMA1-RON2 inh,HCV inh
Cc1ccc(C(=O)N2CCN(c3ccc(NC(=O)c4cccs4)cc3)CC2)cc1,23,10µM*,15,?,-9%,?
COc1ccccc1Oc1ccc(S(=O)(=O)N2CCCCC2)cc1NC(=O)CCNC(C)=O,19,12µM*,8,5.9µM*,2%,/
OCc1ccc(O)c2ncccc12,-3,9.3µM*,-2,?,?,11µM*
CCN(CC)C(=O)c1c2c(nc3ccccc13)-c1ccccc1CC2,-6,7.4µM*,11,?,-11%,?
CCCCNC(=O)c1cn(CC)c2ccc(S(=O)(=O)N3CCCCCC3)cc2c1=O,21,?,-3,-23%,0%,-5%
Cc1cn(C2CCCCC2)c(=O)[nH]c1=O,/,/,/,/,13%,21%
Cc1cc(=O)[nH]c(-n2[nH]c3c(c2=O)CCCC3)n1,3,4.1µM*,7,?,-6%,7%
CC12CN(NC(=O)c3ccccc3F)C3(C#N)CC1CCC23C (stereo not drawn),-3,-1%[5.75 µM],-3,?,5%,23%
COc1cccc(-c2cc(NC(C)=O)c3ncc(-c4ccc(OC)c(OC)c4)n3c2)c1,/,/,/,/,11%,/
Cc1ccc(-c2nn(-c3ccccc3)cc2C=O)o1,112*,176%,51*,63%,-12%,0%
O=C(Nc1ccc(NC(=O)c2ccco2)nc1)c1ccco1,42,i,11,21%,-2%,14%
Nc1ccn(C2OC(COC(=O)C34CC5CC(CC(C5)C3)C4)C(O)C2O)c(=O)n1 (stereo not drawn),/,/,/,/,-3%,-15%
CCN(Cc1cccc(OC)c1)CC1CCCN(CCc2cccc(OC)c2)C1 (stereo not drawn),-10,?,-3,?,-12%,?
Cc1c(C(=O)N/N=C/c2cccnc2)nnn1-c1nonc1N,19,-9%,0,24%,3%,-7%
O=C(NNC(=O)c1ccc[nH]1)Nc1cc(Cl)cc(Cl)c1,31,13%,15*,39%,39%,6%
CCOc1ccc(OCc2ccc(C(=O)N/N=C(\C)c3ccccn3)cc2)cc1,62,0.37µM*,40*,0.37µM*,54%,?
COc1cccc(C2C=C(Nc3ccccc3)C(=O)N2c2ccccc2)c1 (stereo not drawn),19*,?,27*,-33%,-8%,5%
O=C(N/N=C/c1ccc(OC(F)F)cc1)C1=COCCO1,78*,282%,51*,340%,1%,-5%
Cc1cc(C(=O)Nc2sc(C)c(C)c2C#N)no1,59*,78%,41*,/,-3%,-28%
CN(CC(=O)Nc1cccc(F)c1)C(=O)CCCN1C(=O)c2cccc3cccc(c23)C1=O,/,34%,/,-1%,-4%,?
O=C(Nc1cc(Cl)ccc1N1CCOCC1)c1ccc2c(c1)OCCO2,4,?,1,8%,-8%,?
Cc1ccc(N2C(=O)C3CCCN3C2=S)c(C)c1 (stereo not drawn),/,?,/,?,-12%,4%
COc1ccc(CN2CCCC(N3CCN(c4cccc(Cl)c4)CC3)C2)cc1OC (stereo not drawn),6,?,4,9.3µM*,-13%,-13%
CCc1nc2ccc(C(=O)NCc3ccccc3OC)cn2c1N(CC)CCN(C)C,/,/,/,/,-2%,/
